Results reported in PubChem BioAssay AID1347056 (Sanford-Burnham Center for Chemical Genomics, 2019).
Screen size: about 360,000 compounds; about 3,600 (1%) were called active.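 Rule for the calls: active = compounds whose plate-normalised and pattern-corrected inhibition of the luciferase reporter signal at the single screening dose is 50% or more; inactive = the rest.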 The sample as a whole holds a higher share of actives than the screen did.

Test: TROY pathway blockers in reporter cells – Q293 LMP1-TROYcd cells, NF-kB luciferase, uHTS, primary screen (AID 1347056)
Details: 4 h, at 10 µM, active compounds read high

Compound	inhibition
COc1ccccc1C(=O)NC(=S)NC12CC3CC(CC(C3)C1)C2	14.8% (inactive)
CC1(C(=O)O)CCCN(C(=O)/C=C/c2ccccc2)C1 (stereo unspecified)	-7.33% (inactive)
COc1ccccc1C(=O)NC(=S)Nc1ccc(N2CCOCC2)cc1	30.2% (inactive)
C=CCN1CCN(C(=O)CCCc2ccccc2)CC1	73.6% (active)
COc1ccccc1CN(C)c1nnnn1-c1ccccc1	7.2% (inactive)
CC1CN(C(=O)c2ccccc2NS(=O)(=O)c2cccc([N+](=O)[O-])c2)CC(C)O1 (stereo unspecified)	8.71% (inactive)
C/C(CC(=O)NC(C)c1ccccc1)=N\NC(N)=S (stereo unspecified)	0.63% (inactive)
CN(C)CCNC(=O)c1ccc(Cl)c2cc3ccccc3nc12	51.8% (active)
CCOc1ccc(NS(=O)(=O)c2ccc(Cl)c(C(=O)N(C)Cc3cccnc3)c2)cc1	-2.69% (inactive)
N/C(=N\OC(=O)CCC1CCCCC1)c1ccccn1	-40.4% (inactive)
COc1cc(/C=C(/NC(=O)c2ccc(Cl)cc2Cl)C(=O)O)cc(OC)c1OC	18.8% (inactive)
COc1ccc(OC)c(C(O)c2nc3ccccc3n2C)c1 (stereo unspecified)	-7.8% (inactive)
COc1cccc(CNc2nc(NCc3cccs3)nc3ccsc23)c1	57.2% (active)
CN1CCN(CCCCOc2cccc3ccccc23)CC1	-39.4% (inactive)
CCOc1c2ccc(C(=O)NC3CCCc4ccccc43)cc2nn1CC (stereo unspecified)	2.7% (inactive)
O=C(O)CC(SCC(=O)Nc1ccc(Br)cc1)C(=O)O (stereo unspecified)	67.2% (active)
COc1cc([C@H](Cc2ccccc2)NC(C)=O)oc(=O)c1	-27% (inactive)
Cc1ccc(C(=O)Nc2ccc3c(c2)OCCO3)cc1S(=O)(=O)N1CCOCC1	-52% (inactive)
C=C(C)C1CC=C(C)/C(=N/NC(=O)CCCNc2cccc(C)c2)C1 (stereo unspecified)	5.76% (inactive)
CCN(CC)CCNC(=O)c1ccc(NS(=O)(=O)c2ccc3c(c2)OCCO3)cc1	16.6% (inactive)
CN(CCc1ccccn1)C(=O)c1ccc(OC2CCN(CCc3ccccc3)CC2)cc1	-24% (inactive)

Compound	inhibition
CC(C)(CNC(=O)CNC(=O)C1CCCCC1)N1CCOCC1	6.69% (inactive)
CC(=O)Nc1nc2c(s1)C(=O)NCC(C)(C)C2	16.5% (inactive)
CN1C(=O)CC(c2ccccc2)C1=O (stereo unspecified)	0.86% (inactive)
COC(=O)c1sccc1NC(=O)CSc1ccccc1NS(=O)(=O)c1cc(Cl)ccc1Cl	51.4% (active)
Cc1ccsc1C(=O)OCC(=O)c1cc(C)n(CC2CCCO2)c1C (stereo unspecified)	78.8% (active)
COc1ccc(CNC(=O)CCC(=O)Nc2nnc(C(C)C)s2)cc1	-5.09% (inactive)
Cc1nc(Nc2ccc3c(c2)OCCO3)c2nnn(Cc3ccccc3Cl)c2n1	82.3% (active)
Cc1ccc(NC(=O)C2CC(=O)N(c3ccc4c(c3)OCCO4)C2)cc1S(=O)(=O)N1CCCCCC1 (stereo unspecified)	29.1% (inactive)
COc1ccc(C2/C(=C(/O)c3ccccc3)C(=O)C(=O)N2c2ncccn2)cc1OC (stereo unspecified)	-2.92% (inactive)
COc1ccc(C(=O)/C=C/Nc2ccccn2)cc1	72.4% (active)
Cc1ccc2c(C)c(C(=O)N3CCN(c4ccncc4)CC3)oc2c1C	5.65% (inactive)
C/C(=N\NS(=O)(=O)c1ccc(Cl)cc1)c1ccc(NC(=O)c2ccco2)cc1	-42.5% (inactive)
CSc1ncccc1C(=O)Nc1nc2ccc(F)cc2s1	54.6% (active)
O=C(Cc1ccccc1)Nc1ccc(NC(=O)c2cccnc2)cc1	17.2% (inactive)
O=C(O)c1ccc2c(=O)n3c(nc2c1)/C(=C/c1ccc(Cl)c([N+](=O)[O-])c1)CC3	-0.87% (inactive)
N#Cc1cccc(NC(=O)c2cc(C3CCCCN3C(=O)CCc3ccccc3)on2)c1 (stereo unspecified)	19.9% (inactive)
COc1cccc(NC(=O)c2ccc3c(SCC(=O)O)c4c(nc3c2)CCCC4)c1	-30.4% (inactive)
CC(=O)N1CCCc2cc(S(=O)(=O)N3CCCC(C(=O)N4CCN(c5cccc(Cl)c5)CC4)C3)ccc21 (stereo unspecified)	54.2% (active)
O=C(NNc1ccccc1Cl)C(O)(c1cccc(C(F)(F)F)c1)c1cccc(C(F)(F)F)c1	54.1% (active)
COc1ccc(NC(=O)CCCNC(=O)Cn2cnc3sc4c(c3c2=O)CCCC4)cc1OC	-6.14% (inactive)
Cc1ccc(C2=NN(C(=O)COc3ncnc4ccccc34)C(c3ccco3)C2)cc1 (stereo unspecified)	3.07% (inactive)

Compound	inhibition
CCOc1cc(/C=N/NC(=O)OC)ccc1OCCSc1ccc(Cl)cc1	14.9% (inactive)
CCCc1ccc(-c2c(C)sc(NC(=O)c3ccnn3C)c2C#N)cc1	61.4% (active)
CN(Cc1cn(Cc2ccc(C(F)(F)F)cc2)nn1)C1CN(Cc2cn(Cc3ccc(C(F)(F)F)cc3)nn2)S(=O)(=O)C1 (stereo unspecified)	14.4% (inactive)
CC1Cc2ccccc2N1S(=O)(=O)c1c(N)n(C)c(=O)n(C)c1=O (stereo unspecified)	0.15% (inactive)
COc1cccc(-c2cc3nc4c(c(N5CCC6(CC5)OCCO6)n3n2)CCCC4)c1	7.88% (inactive)
CCC(=NC1CC(C)(C)NC(C)(C)C1)C1=C(O)CC(C)(C)CC1=O	-0.72% (inactive)
O=C(CCc1nc(-c2ccccc2)no1)Nc1cccc(C(=O)NC2CC2)c1	18.6% (inactive)
Cc1ccc(CNC(=O)C2(C(F)(F)F)C/C(=C\Cc3ccccc3)CCCO2)o1 (stereo unspecified)	6.34% (inactive)
CN(CC(=O)NCc1ccncc1)S(=O)(=O)c1ccc(Br)cc1	0.22% (inactive)
Cc1nnc(SCCCCSc2nnc(C)c(=O)[nH]2)[nH]c1=O	-7.01% (inactive)
Cc1c(C)n(Cc2ccc(Cl)cc2)c2ccc(C(=O)NCCCN3CCOCC3)cc12	-9.92% (inactive)
COc1ccc(/C(O)=C2/C(=O)C(=O)N(c3nc(C)c(C)s3)C2c2ccco2)cc1 (stereo unspecified)	-21.4% (inactive)
CCCN(CCC)S(=O)(=O)c1cc2c(cc1Br)CCN2C(=O)CC	22.4% (inactive)
C(=N\Nc1ccc2ccccc2n1)/c1ccc2c(c1)OCO2	69.8% (active)
COc1cc(/C=C/C(=O)O)cc(S(=O)(=O)Nc2ccccc2C(=O)NCCc2ccccc2)c1OC	-15.9% (inactive)
CCCCNC(=O)C[C@@H]1C[C@@]2(C(=O)OCC)CCC=C2N(Cc2ccco2)C1=O	1.34% (inactive)
Cc1cccc(-n2c(=O)c3c(C)c(C)sc3n(CC(N)=O)c2=O)c1	2.94% (inactive)
O=C(O)c1cccnc1Sc1ncnc2sc3c(c12)CCC3	10.5% (inactive)
CC(NC(=O)COC(=O)c1ccc2ccccc2n1)c1ccccc1 (stereo unspecified)	-0.28% (inactive)
